Screening data deposited in PubChem BioAssay by National Center for Advancing Translational Sciences (NCATS).
HT1080 IDH1KD tx – qHTS for induction of synthetic lethality in tumor cells producing 2HG: qHTS for the HT-1080-IDH1KD cell line | AID 686971, 2013 | Potency, µM (highest dose often 46.1 µM), for the others: top-dose activity, negative = toxicity, hits mostly cytotoxic | 360,000 compounds, 2% hits | HT-1080 IDH1 knockdown viability, ATP luminescence, 48 h;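 also: potency is read from the fitted curve at half-maximal effect; 0% = DMSO wells and -100% = cell-free medium wells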
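Using the IDH1-knockdown HT-1080 line run in the same batch and compound series as the NT line, viability after 48 h at 37 °C was determined by CellTiter-Glo luminescence and expressed as % activity.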
DT40 TDP1 no CPT – qHTS for Inhibitors of human tyrosyl-DNA phosphodiesterase 1 (TDP1): qHTS in cells in absence of CPT; DT40 Tdp1-/- hTDP1 cells, no CPT, ATP luminescence, 48 h; Potency, µM (series often up to 46.2 µM), for the others: top-dose activity change, negative = growth inhibition, hits mostly inhibitors; 420,000 compounds, 15% hits; AID 686978, 2013; also: potency is read from the fitted curve at half-maximal effect; nearly all actives have a fitted effect of over 55% in size
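Camptothecin absent (DMSO only). Human TDP1-complemented DT40 knockout cells, 400 cells/well, 37 °C for minimum 48 hr; ATP measured via CellTiter-Glo, 30 min dark incubation, luminescence.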
uPA surface inh – qHTS for Inhibitors of Cell Surface uPA Generation; cell surface uPA generation assay, qHTS; Potency, µM (series often up to 38.3 µM), inactives show at the top dose activity change, negative = inhibition, hits mostly inhibitors; 330,000 compounds, 0.31% hits; AID 540303, 2011; active = well fitted inhibition curve with a large enough effect; inconclusive = small, poorly fitted or top-dose-only effect; inactive = no such curve, though single readings can be large or run the other way; tested in mouse RAW 264.7 cells; also: potency is read from the fitted curve at half-maximal effect; nearly all actives have a fitted effect of over 55% in size
IL1B secr inh – qHTS for Inhibitors of Inflammasome Signaling: IL-1-beta AlphaLISA Primary Screen. THP-1 LPS/ATP IL-1B secretion, AlphaLISA, 16 h; active compounds read low. activity change, % at 57.5 µM. 360,000 compounds, 4.7% hits. AID 743279, 2014; in the data active = activity change below about -50%; inconclusive = mostly about -30% to -49%
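Secreted IL-1B measured by AlphaLISA bead assay after 16 h compound exposure of THP-1 cells; compounds (final up to 57.5 uM) added 1 h before LPS (250 ng/mL) and ATP (1.25 mM) stimulation; lower signal means less secretion.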
HT1080-NT tox – qHTS for induction of synthetic lethality in tumor cells producing 2HG: qHTS for the HT-1080-NT fibrosarcoma cell line | Potency, µM (series often up to 46.1 µM), for inactives: at the top dose activity, negative = less viability, hits mostly cytotoxic | 360,000 compounds, 1.6% hits | AID 686970, 2013 | HT-1080-NT fibrosarcoma viability, CellTiter-Glo ATP luminescence, 48 h;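 also: NT is the 2HG producing partner of a matched IDH1 knockdown line; potency is read from the fitted curve at half-maximal effect; 0% = DMSO-treated cells and -100% = media-only wells without cells; nearly all actives have a fitted effect of over 55% in size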
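Read-out is CellTiter-Glo luminescence after 10 minutes at room temperature, following 48 hours' compound treatment of HT-1080-NT cells (750 cells/well, RPMI, 5% FBS, 37 degrees C).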
DT40 TDP1 CPT – qHTS for Inhibitors of human tyrosyl-DNA phosphodiesterase 1 (TDP1): qHTS in cells in presence of CPT. AID 686979, 2013. 420,000 compounds, 12% hits. chicken DT40 Tdp1-/-;hTDP1 cells + 20 nM CPT, ATP luminescence, 48 h. Potency, µM (highest dose often 46.2 µM), for the others: top-dose activity change, negative = growth inhibition, usual class: inhibitors; also: potency is read from the fitted curve at half-maximal effect; nearly all actives have a fitted effect of over 55% in size
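Cell growth measured by CellTiter-Glo luminescence after a minimum 48 h, 37 C compound exposure with 20 nM CPT in Tdp1-knockout DT40 cells stably expressing hTDP1, seeded 400/well; qHTS titration format.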
* hit, by the source's call; ? = inconclusive; / = no result shown; [ ] = dose if it differs, or a comment. In the library only some 19% were active in any assay of this set; here they are far more common. Unless noted, calls follow the shape of the dose curve; as a rule, active = well fitted curve in the direction sought with a large enough effect; inconclusive = small, poorly fitted or top-dose-only effect, or another doubt; inactive = no such curve, though single readings can be large; an effect the other way counts as inactive or inconclusive. Unless noted, % is scaled to controls: 0 for no effect and ±100 for the full control effect.

SMILES	HT1080 IDH1KD tx	DT40 TDP1 no CPT	uPA surface inh	IL1B secr inh	HT1080-NT tox	DT40 TDP1 CPT
CCOC(=O)N1CCC(NC(=O)c2cc(COc3c(C)cccc3C)on2)CC1	-7.0%	?	-2.7%	?	-15.8%	?
COCCC1CCCCN1Cc1nc(N2CCCCC2)c2cc(OC)c(OC)cc2n1 (configuration not stated)	/	-23.2%	/	/	/	-5.8%[9.04 µM]
CC1CCCCN1CCCNC(=O)c1cc(Sc2ccc(Cl)cc2)nc2ccccc12 (configuration not stated)	/	20.6µM*	/	/	/	18.4µM*
O=C(NNC(=O)C1C2CCCCC21)c1coc(=O)c(Br)c1 (configuration not stated)	-0.1%	4.11µM*	-19.0%	10.2	-1.2%	4.11µM*
O=C(Nc1ccc(S(=O)(=O)N2CCCC2)cc1)c1ccc(CN2CCOCC2)cc1	-15.1%	?	3.7%	-22.5	-26.3%	?
c1ccc(-c2c[n+]3c(n2-c2ccccc2)SCC3)cc1	?	20.6µM*	-6.2%	-10.0	-3.3%	?
O=C(Nc1ccc(NS(=O)(=O)c2ccccc2)c(Cl)c1)c1ccccc1	-13.6%	-19.0%	-0.5%	12.2	-8.6%	-11.8%
O=C(NCCOc1ccccc1)c1cccc2c1C(=O)c1ccc(Cl)cc1S2(=O)=O	-0.5%	23.1µM*	-14.3%	-81.2*	-19.5%	?
O=C(Nc1ccc(NC(=O)C23CC4CC(CC(C4)C2)C3)cc1)c1cc(F)c(F)cc1Cl	21.0%	13µM*	2.0%	2.8	10.6%	?
CC(=O)Nc1ccc(CN(C)c2c(C)nc3ccc(C(=O)N4CCN(C(C)=O)CC4)cn23)cc1	-0.6%	25.8%	/	9.5	24.5%	8.8%
Cc1cc(N2CCC(C)CC2)nc(SCC(=O)c2ccccc2)n1	-22.7%	-83.5%	-5.9%	-61.7*	-3.1%	?
Cc1ccc(N2CC(=O)Nc3c(sc4nc(C)cc(C)c34)C2=O)cc1	1.3%	-29.6%	5.1%	9.1	?	-15.7%
Cc1cc(N(C)C)c(C#N)c(NCc2ccccc2)n1	-8.0%	-0.1%	2.7%	-17.1	-6.6%	8.7%
Cc1ccc(C)c(N2N=C(C(=O)Nc3ccc(N4CCOCC4)cc3)CCC2=O)c1	6.2%	-23.2%	-3.5%	2.7	7.5%	-23.5%
Cc1ccc(S(=O)(=O)N2CCCCC2)cc1NC(=O)CNC(C)c1ccc(Cl)c(Cl)c1 (configuration not stated)	-18.4%	13µM*	?	-62.9*	?	14.6µM*
O=C(O)CN1C(=O)C(=O)N(Cc2ccc(C(F)(F)F)cc2)C1=O	0.0%	15.4%	1.7%	10.4	0.3%	3.9%
Cc1cccc(CSc2nc3ccccc3c(=O)n2C)c1	?	18.4µM*	-24.2%	39.7	-13.4%	?
Cc1ccc(NC(=O)CSc2ccc3c(c2)OCCO3)nc1	2.3%	-25.7%	2.3%	3.9	0.3%	-0.8%
Cc1ccc(-n2ccnc2SCC(=O)N(CC(C)C)C2CCS(=O)(=O)C2)c(C)c1 (configuration not stated)	2.9%	18.4µM*	-0.5%	-18.7	-2.6%	?
CCOc1ccc2c(c1)C(C)=CC(C)(C)N2S(=O)(=O)c1ccc(NC(C)=O)cc1	1.84µM*	1.3µM*	?	65.9	3.66µM*	1.03µM*
CN1CCN(c2ccccc2NC(=O)c2ccc(-c3ccc(Cl)cc3Cl)o2)CC1	-7.6%	23.1µM*	/	-15.9	-23.5%	20.6µM*
Cc1nc2c(nnn2Cc2ccccc2)c(=O)[nH]1	-0.6%	?	4.5%	0.0	14.3%	23.1µM*
Cc1c(OCc2ccccc2)c(=O)ccn1Cc1ccccc1	9.6%	-21.2%	-0.2%	-18.3	5.5%	-23.2%
O=C(Nc1ccccc1Cl)C1CCCN(S(=O)(=O)c2cccc3cccnc23)C1 (configuration not stated)	-5.6%	?	-20.0%	-18.1	-4.9%	?
CCc1ccccc1NS(=O)(=O)c1ccc2c(c1)CCCN2C(=O)C1CCC1	/	20.6µM*	/	/	/	?
SMILES	HT1080 IDH1KD tx	DT40 TDP1 no CPT	uPA surface inh	IL1B secr inh	HT1080-NT tox	DT40 TDP1 CPT
O=[N+]([O-])c1ccc(-c2nnc(-c3ccccc3)c(NCCCO)n2)cc1	-7.3%	16.4µM*	1.1%	-17.9	0.8%	20.6µM*
Cc1ccc(-c2cc(C(=O)OCC(=O)c3ccccc3)c3cccc(Cl)c3n2)cc1	/	6.51µM*	/	/	/	?
C[C@H](CO)N1C[C@H](C)[C@@H](CN(C)S(=O)(=O)c2ccccc2)Oc2ccc(NC(=O)CCN3CCOCC3)cc2C1=O	1.4%	1.1%	-5.9%	9.9	2.7%	5.0%
Cc1csc(NC(=O)c2cccc(S(=O)(=O)N3CCCCC3)c2)n1	-6.1%	?	-2.9%	40.5	-15.6%	-26.0%
O=C(CCSCc1ccc(Cl)cc1)N1CCN(c2ccccc2F)CC1	/	-5.4%	/	/	/	-12.0%
CC1(C)CC(NC(=O)c2cc(Cl)ccc2Cl)CC(C)(C)N1	4.9%	3.3%	-1.1%	-5.3	17.0%	9.7%
O=C(CS(=O)(=O)c1ccccc1)Nc1ccc(Cl)cn1	9.3%	-1.7%	-1.5%	8.4	27.4%	7.3%
Cc1ccc(-n2nc(C(=O)N3CCCCC3)c(=O)n(C)c2=O)cc1	/	-7.7%	/	/	/	2.5%
CCOc1ccc(-c2nc(CCl)cs2)cc1OC	10.8%	13µM*	/	-25.5	12.5%	10.3µM*
CC(=O)c1c(C)n(-c2cccc(Cl)c2)c2ccc(O)cc12	-10.3%	0.517µM*	-0.9%	-9.9	-16.7%	?
CNC(=O)c1c(NC(=O)c2ccc(S(=O)(=O)N3CCC(C)CC3)cc2)sc2c1CCC2	/	23.1µM*	/	/	/	?
CC(OC(=O)C1CC1)C(=O)Nc1cc(C(F)(F)F)ccc1Cl (configuration not stated)	6.6%	-3.7%	/	30.2	8.7%	10.0%
CN1C[C@@H]2[C@@H]3C(=O)N(C)C(=O)[C@@H]3[C@](Cc3ccccc3)(C1=O)N2C(=O)c1ccc(F)cc1	12.9%	-23.5%	8.3%	-13.4	-0.3%	-8.9%
O=C1c2cccc(OCC(=O)N3N=C(c4cccs4)CC3c3ccc(F)cc3)c2CCN1Cc1cccnc1 (configuration not stated)	-29.5%	10.3µM*	-11.7%	-6.2	-21.6%	9.2µM*
